Results filed as inconclusive are left out. Active and inactive are the calls of the source. Unless noted, the call rests on the fitted dose curve.
Columns and labels:
[1] = qHTS assay to identify small molecule antagonists of the estrogen receptor beta (ER-beta) signaling pathway - cell viability counter screen (AID 1259382; active means well fitted curve in the direction sought with a large enough effect in the repeat runs; an effect the other way counts as inactive or inconclusive;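 further: HEK293T cells carrying ER-beta-UAS-bla reporter stimulated with estradiol; series mostly up to about 92 µM; nearly all actives have a fitted effect of over 55% in size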)
In short: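 Tox21 10K library tested in qHTS format on ER-beta-bla HEK293T cells stimulated with 1nM E2; 16 hr treatment at 37C. Same-well CellTiter-Glo luminescence served as the cell viability measure.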

[2] = biological target: Estrogen receptor (Homo sapiens) (UniProt P03372); experiment: qHTS assay to identify small molecule agonists of the estrogen receptor alpha (ER-alpha) signaling pathway in the presence of an antagonist (AID 1259383); further: top concentration of the series differs between compounds; nearly all actives have a fitted effect of over 15% in size
Sequence of Estrogen receptor (Homo sapiens) (P03372 whole entry, looked up): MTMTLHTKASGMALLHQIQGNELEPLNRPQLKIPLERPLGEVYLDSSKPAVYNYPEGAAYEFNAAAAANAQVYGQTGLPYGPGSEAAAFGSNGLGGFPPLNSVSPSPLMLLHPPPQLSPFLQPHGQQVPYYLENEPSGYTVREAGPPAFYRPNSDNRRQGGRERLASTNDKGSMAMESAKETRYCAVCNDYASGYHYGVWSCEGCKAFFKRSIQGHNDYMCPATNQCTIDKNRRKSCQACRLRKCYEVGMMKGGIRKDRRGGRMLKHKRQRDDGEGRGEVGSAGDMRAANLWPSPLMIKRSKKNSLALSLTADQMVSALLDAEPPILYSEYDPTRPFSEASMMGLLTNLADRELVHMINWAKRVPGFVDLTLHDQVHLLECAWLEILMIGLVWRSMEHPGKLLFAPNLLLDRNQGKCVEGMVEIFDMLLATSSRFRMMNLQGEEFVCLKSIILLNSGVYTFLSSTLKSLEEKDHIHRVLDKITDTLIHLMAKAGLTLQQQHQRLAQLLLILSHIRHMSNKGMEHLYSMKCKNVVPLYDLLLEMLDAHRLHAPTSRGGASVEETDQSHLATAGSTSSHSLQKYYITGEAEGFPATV
In short: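 In VM7Luc4E2 cells, 4,000 per well, compounds at 15 concentrations were co-incubated 22hr at 37C with 10.0nM final ICI-182,780. Luminescence from the stably transfected 4×ERE-luciferase reporter was recorded 30min after ONE-Glo addition.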

[3] = qHTS assay to identify small molecule agonists or antagonists of the thyroid stimulating hormone receptor (TSHR) signaling pathway - wild type cell line counter screen (AID 1259384)
In short: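 Counter screen in untransfected Hek293: compounds (15-point titration, triplicate) plus phosphodiesterase inhibitor Ro20-1724 added after 18 h plating; 30 min RT. Intracellular cAMP via competitive d2/cryptate immunoassay, 1 h incubation.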

[4] = biological target: Thyrotropin receptor (Homo sapiens) (UniProt P16473); experiment: qHTS assay to identify small molecule antagonists of the thyroid stimulating hormone receptor (TSHR) signaling pathway (AID 1259385); further: nearly all actives have a fitted effect of over 20% in size
Sequence of Thyrotropin receptor (Homo sapiens) (P16473 whole entry, looked up): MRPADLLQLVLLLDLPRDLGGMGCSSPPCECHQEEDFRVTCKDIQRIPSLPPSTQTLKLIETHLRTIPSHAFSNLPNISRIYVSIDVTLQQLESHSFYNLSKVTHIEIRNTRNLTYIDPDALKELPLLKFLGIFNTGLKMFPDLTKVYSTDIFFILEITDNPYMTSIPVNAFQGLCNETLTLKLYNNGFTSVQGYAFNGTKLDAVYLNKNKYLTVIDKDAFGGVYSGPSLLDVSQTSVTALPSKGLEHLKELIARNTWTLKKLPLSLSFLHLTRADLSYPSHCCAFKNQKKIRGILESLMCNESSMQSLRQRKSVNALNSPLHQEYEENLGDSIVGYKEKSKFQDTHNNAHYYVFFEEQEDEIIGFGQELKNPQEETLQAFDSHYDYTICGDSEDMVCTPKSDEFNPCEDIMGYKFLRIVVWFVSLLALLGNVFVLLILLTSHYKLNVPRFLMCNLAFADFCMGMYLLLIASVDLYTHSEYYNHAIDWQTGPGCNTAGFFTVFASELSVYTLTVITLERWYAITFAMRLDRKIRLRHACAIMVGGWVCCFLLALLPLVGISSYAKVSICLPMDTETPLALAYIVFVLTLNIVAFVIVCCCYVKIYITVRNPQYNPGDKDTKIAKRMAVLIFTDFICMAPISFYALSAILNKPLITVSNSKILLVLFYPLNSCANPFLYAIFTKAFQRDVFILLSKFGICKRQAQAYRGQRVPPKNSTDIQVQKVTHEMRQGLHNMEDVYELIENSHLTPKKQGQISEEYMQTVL
In short: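 Antagonist mode: compound-treated TSHR-expressing HEK293 cells were stimulated with 1.5 ng/mL TSH (final) in presence of Ro20-1724 for 30 min at RT. HTRF cAMP detection after 1 h; each compound tested at 15 concentrations, triplicate.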

[5] = qHTS assay to identify small molecule agonists of the estrogen receptor alpha (ER-alpha) signaling pathway in the presence of an antagonist - cell viability counter screen (AID 1259386; active means well fitted curve in the direction sought with a large enough effect in the repeat runs; an effect the other way counts as inactive or inconclusive;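 further: series mostly up to about 92 µM; cells exposed to compounds for 22 h at 37 °C before the viability read; nearly all actives have a fitted effect of over 30% in size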)
In short: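 Fluorescent CellTiter-Fluor viability signal from VM7Luc4E2 cells, with the reagent added during the final hour of a 22hr compound exposure at 37C in the presence of 10.0nM ICI-182,780.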

[6] = biological target: Progesterone receptor (Homo sapiens) (UniProt P06401); experiment: qHTS assay to identify small molecule agonists of the progesterone receptor (PR) signaling pathway (AID 1346784); further: nearly all actives have a fitted effect of over 30% in size
Sequence of Progesterone receptor (Homo sapiens) (P06401 whole entry, looked up): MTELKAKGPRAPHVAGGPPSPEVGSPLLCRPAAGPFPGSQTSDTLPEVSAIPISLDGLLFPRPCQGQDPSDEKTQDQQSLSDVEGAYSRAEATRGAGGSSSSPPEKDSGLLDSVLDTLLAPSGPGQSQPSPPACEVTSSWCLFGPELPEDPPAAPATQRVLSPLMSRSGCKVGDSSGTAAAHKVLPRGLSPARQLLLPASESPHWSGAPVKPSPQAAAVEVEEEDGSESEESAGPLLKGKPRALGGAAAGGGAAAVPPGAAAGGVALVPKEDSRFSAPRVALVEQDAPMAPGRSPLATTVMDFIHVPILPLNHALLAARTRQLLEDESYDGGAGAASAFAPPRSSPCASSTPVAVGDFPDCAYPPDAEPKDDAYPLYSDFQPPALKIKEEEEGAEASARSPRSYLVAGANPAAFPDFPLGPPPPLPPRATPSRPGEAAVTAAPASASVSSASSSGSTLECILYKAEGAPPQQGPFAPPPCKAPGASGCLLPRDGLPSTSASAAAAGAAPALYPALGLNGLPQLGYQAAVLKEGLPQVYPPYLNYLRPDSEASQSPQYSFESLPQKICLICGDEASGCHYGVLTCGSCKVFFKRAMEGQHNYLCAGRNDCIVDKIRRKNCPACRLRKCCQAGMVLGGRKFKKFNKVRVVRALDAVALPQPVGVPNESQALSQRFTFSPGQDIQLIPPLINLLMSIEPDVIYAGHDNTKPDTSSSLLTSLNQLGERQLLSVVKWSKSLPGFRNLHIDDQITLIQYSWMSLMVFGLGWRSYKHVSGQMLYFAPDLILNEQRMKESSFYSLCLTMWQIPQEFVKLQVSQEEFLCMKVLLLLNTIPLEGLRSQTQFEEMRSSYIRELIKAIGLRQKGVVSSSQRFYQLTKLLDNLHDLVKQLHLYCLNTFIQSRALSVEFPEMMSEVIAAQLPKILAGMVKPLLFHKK
In short: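 HEK 293T PR-UAS-bla reporter cells, 2% charcoal-stripped FBS; 6 hr settle at 37C/5% CO2, compound (DMSO) 16 hr, LiveBLAzer B/G FRET substrate 2 hr RT, fluorescence intensity read.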

[7] = qHTS assay to identify small molecule antagonists of the progesterone receptor (PR) signaling pathway - cell viability counter screen (AID 1346798; active means well fitted curve in the direction sought with a large enough effect in the repeat runs; an effect the other way counts as inactive or inconclusive; further: series mostly up to about 92 µM; nearly all actives have a fitted effect of over 50% in size)
In short: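 Luminescence readout (CellTiter-Glo, 30 min, RT) of viability in PR-UAS-bla HEK293T cells exposed to compound and R5020 agonist for 16 hr at 37C, 5% CO2; run in the same wells as the beta-lactamase reporter read.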

[8] = qHTS assay to identify small molecule agonists of the progesterone receptor (PR) signaling pathway - cell viability counter screen (AID 1346799); further: nearly all actives have a fitted effect of over 45% in size
In short: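 HEK293T PR-UAS-bla, 3,000 cells/well, 2% charcoal-stripped FBS; 6 h settle, compound 16 h at 37C/5% CO2; LiveBLAzer 2 h RT, then CellTiter-Glo 30 min RT, luminescence read.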

[9] = biological target: Progesterone receptor (Homo sapiens) (UniProt P06401); experiment: qHTS assay to identify small molecule antagonists of the progesterone receptor (PR) signaling pathway (AID 1346795; active means well fitted inhibition curve with a large enough effect in the signal ratio in the repeat runs, not every such curve was filed as active; the % refers to the signal ratio)
In short: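 Beta-lactamase reporter, HEK293T PR-UAS-bla line; 2% charcoal-stripped FBS; 6 hr pre-incubation, 37C/5% CO2. Compound + R5020 1 nM final, 16 hr. LiveBLAzer B/G FRET substrate, 2 hr RT; fluorescence intensity read.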
On the % scale 0 is the no-effect control and ±100 the full control effect.

C=CC(=O)OCC1CCCO1 (stereo not drawn)
inactive: outcome [1] | Potency [2] | outcome [3] | outcome [4] | outcome [5] | Potency [6] | outcome [7] | outcome [8]

CC1(C)CC(OC(=O)CCCCCCCCC(=O)OC2CC(C)(C)NC(C)(C)C2)CC(C)(C)N1
inactive: activity change, negative = cytotoxicity [1] -21.6% [at 19 µM] | activation [2] -0.324% [at 19 µM] | cAMP activity change [3] -0.26% [at 18.9 µM] | activity change, negative = inhibition [4] -9.89% [at 19 µM] | activity change, negative = cytotoxicity [5] -0.743% [at 19 µM] | activation [6] 0.194% [at 19 µM] | activity change, negative = cytotoxicity [7] -13.3% [at 18.9 µM] | activity change, negative = cytotoxicity [8] 0.742% [at 19 µM]

CCCCSCCCC
inactive: outcome [1] | outcome [3] | outcome [4] | outcome [5] | Potency [6] | Potency [9] | outcome [7] | outcome [8]

Cn1nnc2c(C(N)=O)ncn2c1=O
inactive: outcome [1] | Potency [2] | outcome [5] | Potency [6] | Potency [9] | outcome [7] | outcome [8]

CCCCCC(C)O (stereo not drawn)
inactive: outcome [1] | Potency [2] | outcome [3] | outcome [4] | outcome [5] | outcome [7] | outcome [8]

OCC(O)CN1CCN(c2ccccc2)CC1 (stereo not drawn)
inactive: outcome [1] | outcome [3] | outcome [4] | outcome [5] | Potency [6] | Potency [9] | outcome [7] | outcome [8]

CC(=O)CCc1ccc(OC(C)=O)cc1
inactive: outcome [1] | Potency [2] | outcome [3] | outcome [4] | outcome [5] | outcome [7] | outcome [8]

O=C(O)CCCCCC(=O)O
inactive: outcome [1] | Potency [2] | outcome [5] | outcome [7] | outcome [8]

Cc1c(N)cccc1Cl
inactive: outcome [1] | Potency [2] | outcome [3] | outcome [4] | outcome [5] | outcome [7] | outcome [8]

O/N=C/C=N/O
inactive: outcome [1] | outcome [3] | outcome [4] | outcome [5] | Potency [6] | Potency [9] | outcome [7] | outcome [8]

CN(C)CC/C=C1/c2ccccc2COc2ccc(CC(=O)O)cc21
inactive: outcome [1] | outcome [3] | outcome [4] | outcome [5] | Potency [6] | Potency [9] | outcome [7] | outcome [8]

CCC[C@@H]1C[C@@H](C(=O)N[C@@H]([C@H]2O[C@H](SC)[C@H](O)[C@@H](O)[C@H]2O)[C@@H](C)O)N(C)C1
inactive: outcome [1] | Potency [2] | outcome [3] | outcome [4] | outcome [5] | outcome [7]

CC1=C(C(=O)O)N2C(=O)[C@@H](NC(=O)[C@H](N)c3ccccc3)[C@H]2SC1
inactive: outcome [1] | Potency [2] | outcome [5] | Potency [9] | outcome [7] | outcome [8]

CC(C)(C)NC[C@H](O)COc1cccc2c1CCCC2=O
inactive: outcome [1] | Potency [2] | outcome [5] | Potency [9] | outcome [7] | outcome [8]

CC(C)OC(=O)CCC(=O)OC(C)C
inactive: outcome [1] | outcome [3] | outcome [4] | outcome [5] | Potency [6] | Potency [9] | outcome [7] | outcome [8]

CC(C)=CCC/C(C)=C/COC=O
inactive: outcome [1] | outcome [3] | outcome [4] | outcome [5] | Potency [6] | Potency [9] | outcome [7] | outcome [8]

COS(=O)(=O)O
inactive: outcome [1] | outcome [3] | outcome [4] | outcome [5] | Potency [6] | Potency [9] | outcome [7] | outcome [8]

C=Cc1ccc(C(C)(C)C)cc1
inactive: outcome [1] | outcome [3] | outcome [4] | outcome [5] | Potency [6] | Potency [9] | outcome [7] | outcome [8]

CC(O)COC(C)(C)C (stereo not drawn)
inactive: outcome [1] | outcome [3] | outcome [4] | outcome [5] | Potency [6] | Potency [9] | outcome [7] | outcome [8]

Cn1c(=O)c2[nH]c(Br)nc2n(C)c1=O
inactive: outcome [1] | outcome [3] | outcome [4] | outcome [5] | Potency [6] | Potency [9] | outcome [7] | outcome [8]

CCCC(=O)OCCC(C)CCC=C(C)C (stereo not drawn)
inactive: outcome [1] | outcome [3] | outcome [4] | outcome [5] | Potency [6] | Potency [9] | outcome [7] | outcome [8]

C=C(C)[C@@H]1CC=C(C)CC1
inactive: outcome [1] | Potency [2] | outcome [5] | Potency [6] | Potency [9] | outcome [7] | outcome [8]

CO[Si](CCCn1c(=O)n(CCC[Si](OC)(OC)OC)c(=O)n(CCC[Si](OC)(OC)OC)c1=O)(OC)OC
inactive: outcome [1] | outcome [3] | outcome [4] | outcome [5] | Potency [6] | Potency [9] | outcome [7] | outcome [8]

CN(C)CCCO[C@@H]1[C@H]2OC(C)(C)O[C@H]2O[C@@H]1C(O)CO (stereo partly drawn)
inactive: outcome [1] | Potency [2] | outcome [5] | Potency [6] | outcome [7] | outcome [8]

N[C@@H](Cc1ccc(O)cc1)C(=O)O
inactive: activity change, negative = cytotoxicity [1] 2.66% [at 8.39 µM] | cAMP activity change [3] 6.84% [at 8.39 µM] | activity change, negative = inhibition [4] 3.38% [at 8.39 µM] | activity change, negative = cytotoxicity [5] 1.69% [at 8.39 µM] | activation [6] -2.73% [at 8.39 µM] | activity change, negative = inhibition [9] 7.58% [at 8.39 µM] | activity change, negative = cytotoxicity [7] -4.23% [at 8.39 µM] | activity change, negative = cytotoxicity [8] -21.8% [at 8.39 µM]

CC(C)CO
inactive: outcome [1] | Potency [2] | outcome [3] | outcome [4] | outcome [5] | outcome [8]

CC(O)CC(C)O (stereo not drawn)
inactive: outcome [1] | outcome [3] | outcome [4] | outcome [5] | Potency [6] | Potency [9] | outcome [7] | outcome [8]
